Source: PubChem BioAssay (Tox21)
Where “and” joins values, the source holds several entries; their conditions need not be identical. Identical values can stand only once. Inconclusive results are not listed. More than one record can exist for a structure, and the calls need not agree. Calls of active or inactive are those of the source. Unless noted, calls follow the shape of the dose curve; as a rule, active = well fitted curve in the direction sought with a large enough effect in the repeat runs; inconclusive = weak or mixed curves; inactive = no such curve, though single readings can be large; an effect the other way counts as inactive or inconclusive.

Experiments:
[1] = qHTS assay to identify small molecule agonists of the sonic hedgehog signaling (Shh) pathway (AID 1259368; calls by dose curve;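 also: NIH/3T3-derived 3T3Gli1-Luc cells carrying a stable Gli1-driven firefly luciferase reporter; series mostly up to about 92 µM; nearly all actives have a fitted effect of over 15% in size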)
Procedure, shortened: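 Cells of a mouse NIH/3T3 clone stably expressing luciferase under the Gli1 transcriptional response element are exposed to test chemicals for 24 hr at 37 C. Pathway activation is detected as a rise in luminescence.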

[2] = qHTS assay to identify small molecule antagonists of the sonic hedgehog signaling (Shh) pathway (AID 1259369; calls by dose curve; also: nearly all actives have a fitted effect of over 45% in size; also: potency is read from the fitted curve at half-maximal effect)
Procedure, shortened: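 Cells are plated and held 4hr at 37 C, compounds (DMSO) are pinned in, conditioned medium is added to stimulate the pathway, and after 24hr luciferase reagent is added for 30min before luminescence is read.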

[3] = biological target: Estrogen receptor beta (Homo sapiens) (UniProt Q92731); assay: qHTS assay to identify small molecule agonists of the estrogen receptor beta (ER-beta) signaling pathway (AID 1259377; active = well fitted activation curve with a large enough effect in the signal ratio in the repeat runs, not every such curve was filed as active; the % refers to the signal ratio)
Sequence of Estrogen receptor beta (Homo sapiens) (Q92731 whole entry, looked up): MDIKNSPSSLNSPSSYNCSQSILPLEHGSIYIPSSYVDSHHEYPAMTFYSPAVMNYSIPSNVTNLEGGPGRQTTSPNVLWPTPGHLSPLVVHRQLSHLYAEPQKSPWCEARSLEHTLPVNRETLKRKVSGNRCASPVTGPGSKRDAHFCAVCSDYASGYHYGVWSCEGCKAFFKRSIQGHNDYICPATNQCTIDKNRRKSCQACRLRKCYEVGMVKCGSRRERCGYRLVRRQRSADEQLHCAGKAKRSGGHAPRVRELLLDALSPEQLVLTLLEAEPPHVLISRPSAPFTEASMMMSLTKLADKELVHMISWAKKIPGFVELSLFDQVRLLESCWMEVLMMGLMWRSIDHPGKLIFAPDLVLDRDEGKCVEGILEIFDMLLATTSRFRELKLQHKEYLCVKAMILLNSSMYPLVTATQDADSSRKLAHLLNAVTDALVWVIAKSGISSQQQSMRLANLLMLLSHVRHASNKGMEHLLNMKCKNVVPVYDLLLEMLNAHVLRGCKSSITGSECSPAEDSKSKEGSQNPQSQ
Procedure, shortened: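 Beta-lactamase reporter readout: fluorescence of LiveBLAzer B/G FRET substrate after 2 h at room temperature, following 16 h compound treatment of ER-beta-UAS-bla HEK293T cells at 37C in 2% charcoal-stripped FBS medium.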

[4] = biological target: Estrogen receptor beta (Homo sapiens) (UniProt Q92731); assay: qHTS assay to identify small molecule antagonists of the estrogen receptor beta (ER-beta) signaling pathway (AID 1259378; active = well fitted inhibition curve with a large enough effect in the signal ratio in the repeat runs, not every such curve was filed as active; the % refers to the signal ratio; also: potency is read from the fitted curve at half-maximal effect)
Procedure, shortened: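 ER-beta-UAS-bla HEK293T cells in 2% charcoal-stripped FBS medium treated with compound plus 1nM final 17-beta-estradiol for 16 hr at 37C. Beta-lactamase reporter read by FRET substrate fluorescence after 2 hours at room temperature.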

[5] = qHTS assay to identify small molecule agonists of the estrogen receptor beta (ER-beta) signaling pathway - cell viability counter screen (AID 1259380); also: nearly all actives have a fitted effect of over 30% in size; also: potency is read from the fitted curve at half-maximal effect
Procedure, shortened: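 Cytotoxicity is measured in parallel with the reporter screen: after 16 hr compound exposure at 37C and a 2 hr LiveBLAzer step, CellTiter-Glo is added to the same ER-beta-UAS-bla HEK293T wells and luminescence read after 30 min.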

[6] = qHTS assay to identify small molecule antagonists of the estrogen receptor beta (ER-beta) signaling pathway - cell viability counter screen (AID 1259382); also: series mostly up to about 92 µM; nearly all actives have a fitted effect of over 55% in size
Procedure, shortened: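 Cytotoxicity counter screen multiplexed with the beta-lactamase antagonist assay: GripTite HEK293T ER-beta-bla cells were treated 16 hr with test chemicals in the presence of 1nM 17-beta-estradiol, and viability was measured by CellTiter-Glo.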

[7] = biological target: Estrogen receptor (Homo sapiens) (UniProt P03372); assay: qHTS assay to identify small molecule agonists of the estrogen receptor alpha (ER-alpha) signaling pathway in the presence of an antagonist (AID 1259383; calls by dose curve; also: top concentration of the series differs between compounds; nearly all actives have a fitted effect of over 15% in size)
Sequence of Estrogen receptor (Homo sapiens) (P03372 whole entry, looked up): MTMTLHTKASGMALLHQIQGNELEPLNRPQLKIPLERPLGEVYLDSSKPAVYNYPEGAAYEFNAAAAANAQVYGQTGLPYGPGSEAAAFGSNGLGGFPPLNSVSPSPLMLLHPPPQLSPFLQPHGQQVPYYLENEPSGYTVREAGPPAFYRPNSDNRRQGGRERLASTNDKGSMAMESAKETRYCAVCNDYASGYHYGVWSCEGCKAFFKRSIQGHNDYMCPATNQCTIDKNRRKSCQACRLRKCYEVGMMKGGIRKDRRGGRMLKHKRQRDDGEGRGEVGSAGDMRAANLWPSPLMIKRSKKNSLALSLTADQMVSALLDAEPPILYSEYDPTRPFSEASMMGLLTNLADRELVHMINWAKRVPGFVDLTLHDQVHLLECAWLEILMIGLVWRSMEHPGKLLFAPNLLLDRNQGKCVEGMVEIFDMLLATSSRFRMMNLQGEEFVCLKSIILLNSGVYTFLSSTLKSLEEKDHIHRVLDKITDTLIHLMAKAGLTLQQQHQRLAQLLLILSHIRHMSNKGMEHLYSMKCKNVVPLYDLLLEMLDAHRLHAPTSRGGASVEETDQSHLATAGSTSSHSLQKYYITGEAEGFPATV
Procedure, shortened: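 Agonist-mode confirmation in the presence of the ER antagonist ICI-182,780 at 10.0nM final. Breast-derived VM7Luc4E2 reporter cells were exposed to compounds for 22hr, and ERE-driven luciferase was quantified by luminescence.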

[8] = qHTS assay to identify small molecule agonists or antagonists of the thyroid stimulating hormone receptor (TSHR) signaling pathway - wild type cell line counter screen (AID 1259384; calls by dose curve)
Procedure, shortened: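 Wild-type Hek293 cells, 800/well, 18 h at 37C, then compound with Ro20-1724 for 30 min RT. cAMP by HTRF (cAMP-d2/anti-cAMP cryptate), 1 h RT, fluorescence read. 15 concentrations, triplicates.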

[9] = biological target: Thyrotropin receptor (Homo sapiens) (UniProt P16473); assay: qHTS assay to identify small molecule antagonists of the thyroid stimulating hormone receptor (TSHR) signaling pathway (AID 1259385; calls by dose curve; also: nearly all actives have a fitted effect of over 20% in size)
Sequence of Thyrotropin receptor (Homo sapiens) (P16473 whole entry, looked up): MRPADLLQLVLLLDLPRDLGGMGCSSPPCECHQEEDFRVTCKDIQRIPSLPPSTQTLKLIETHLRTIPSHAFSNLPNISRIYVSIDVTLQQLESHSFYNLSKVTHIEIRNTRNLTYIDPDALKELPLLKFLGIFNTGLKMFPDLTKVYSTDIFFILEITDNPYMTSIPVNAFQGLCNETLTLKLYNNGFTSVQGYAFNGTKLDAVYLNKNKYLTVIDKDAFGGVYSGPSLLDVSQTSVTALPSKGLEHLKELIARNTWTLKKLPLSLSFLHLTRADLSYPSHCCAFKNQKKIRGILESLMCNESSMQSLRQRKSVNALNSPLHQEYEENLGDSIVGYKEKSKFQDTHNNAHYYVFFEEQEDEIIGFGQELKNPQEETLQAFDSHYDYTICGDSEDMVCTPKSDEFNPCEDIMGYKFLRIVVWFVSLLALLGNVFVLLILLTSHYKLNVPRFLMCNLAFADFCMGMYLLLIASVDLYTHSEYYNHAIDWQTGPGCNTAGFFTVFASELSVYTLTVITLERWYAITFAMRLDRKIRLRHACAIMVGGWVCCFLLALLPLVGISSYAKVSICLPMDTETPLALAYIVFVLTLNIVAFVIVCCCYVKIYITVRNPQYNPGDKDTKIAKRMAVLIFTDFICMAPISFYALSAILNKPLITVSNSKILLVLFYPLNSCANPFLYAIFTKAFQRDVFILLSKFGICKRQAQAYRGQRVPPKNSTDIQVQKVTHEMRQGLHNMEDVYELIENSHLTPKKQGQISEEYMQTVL
Procedure, shortened: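 TSHR-HEK293 cells (800/well) plated 18 h, then compounds with Ro20-1724 and TSH at 1.5 ng/mL final, 30 min at room temperature. cAMP quantified by HTRF (cAMP-d2/anti-cAMP-cryptate, 1 h); 15 concentrations in triplicate.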

[10] = qHTS assay to identify small molecule agonists of the estrogen receptor alpha (ER-alpha) signaling pathway in the presence of an antagonist - cell viability counter screen (AID 1259386);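 also: series mostly up to about 92 µM; cells exposed to compounds for 22 h at 37 °C before the viability read; nearly all actives have a fitted effect of over 30% in size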
Procedure, shortened: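 Cytotoxicity was measured in parallel with the ERE-luciferase agonist screen, in the same wells. The cells were VM7Luc4E2, which endogenously express ER-alpha, and treatment was with compounds plus 10.0nM ICI-182,780 for 22hr.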

[11] = biological target: Progesterone receptor (Homo sapiens) (UniProt P06401); assay: qHTS assay to identify small molecule agonists of the progesterone receptor (PR) signaling pathway (AID 1346784; calls by dose curve; also: nearly all actives have a fitted effect of over 30% in size)
Sequence of Progesterone receptor (Homo sapiens) (P06401 whole entry, looked up): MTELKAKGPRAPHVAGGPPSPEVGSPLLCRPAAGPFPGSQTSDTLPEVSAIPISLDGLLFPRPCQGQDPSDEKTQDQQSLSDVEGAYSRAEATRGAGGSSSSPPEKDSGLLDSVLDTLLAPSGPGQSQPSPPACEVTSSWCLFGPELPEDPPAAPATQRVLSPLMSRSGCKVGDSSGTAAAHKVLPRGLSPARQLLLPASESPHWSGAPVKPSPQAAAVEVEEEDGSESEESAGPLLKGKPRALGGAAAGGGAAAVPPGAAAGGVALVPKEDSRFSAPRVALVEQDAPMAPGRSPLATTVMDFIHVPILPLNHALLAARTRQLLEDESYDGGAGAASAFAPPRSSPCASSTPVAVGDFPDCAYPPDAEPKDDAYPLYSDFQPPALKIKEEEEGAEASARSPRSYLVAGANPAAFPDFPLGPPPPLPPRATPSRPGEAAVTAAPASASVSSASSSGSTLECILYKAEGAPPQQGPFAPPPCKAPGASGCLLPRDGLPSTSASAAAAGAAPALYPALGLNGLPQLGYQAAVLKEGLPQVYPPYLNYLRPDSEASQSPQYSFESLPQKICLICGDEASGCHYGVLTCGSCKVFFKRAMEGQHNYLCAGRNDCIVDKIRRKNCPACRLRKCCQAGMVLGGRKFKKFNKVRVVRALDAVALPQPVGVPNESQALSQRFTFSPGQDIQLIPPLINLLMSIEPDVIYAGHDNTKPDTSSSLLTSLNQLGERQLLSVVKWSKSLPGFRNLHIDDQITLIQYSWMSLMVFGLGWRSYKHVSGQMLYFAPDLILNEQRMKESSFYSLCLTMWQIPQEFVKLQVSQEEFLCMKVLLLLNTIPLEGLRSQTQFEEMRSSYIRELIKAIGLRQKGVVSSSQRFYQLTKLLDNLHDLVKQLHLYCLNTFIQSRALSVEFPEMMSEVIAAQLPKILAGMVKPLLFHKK
Procedure, shortened: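 HEK 293T PR-UAS-bla reporter cells, 2% charcoal-stripped FBS; 6 hr settle at 37C/5% CO2, compound (DMSO) 16 hr, LiveBLAzer B/G FRET substrate 2 hr RT, fluorescence intensity read.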

[12] = qHTS assay to identify small molecule antagonists of the progesterone receptor (PR) signaling pathway - cell viability counter screen (AID 1346798); also: series mostly up to about 92 µM; nearly all actives have a fitted effect of over 50% in size
Procedure, shortened: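 Luminescence readout (CellTiter-Glo, 30 min, RT) of viability in PR-UAS-bla HEK293T cells exposed to compound and R5020 agonist for 16 hr at 37C, 5% CO2; run in the same wells as the beta-lactamase reporter read.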

[13] = qHTS assay to identify small molecule agonists of the progesterone receptor (PR) signaling pathway - cell viability counter screen (AID 1346799; calls by dose curve; also: nearly all actives have a fitted effect of over 45% in size; also: potency is read from the fitted curve at half-maximal effect)
Procedure, shortened: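 HEK293T PR-UAS-bla, 3,000 cells/well, 2% charcoal-stripped FBS; 6 h settle, compound 16 h at 37C/5% CO2; LiveBLAzer 2 h RT, then CellTiter-Glo 30 min RT, luminescence read.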

[14] = qHTS assay to identify small molecule antagonists of the TGF-beta/Smad signaling pathway - cell viability counter screen (AID 1346824); also: nearly all actives have a fitted effect of over 50% in size
Procedure, shortened: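 SBE-bla HEK 293T cells, incubated overnight, then compound plus 0.25 ng/mL TGF-beta1 (stock added) for 5 hr at 37 C. Viability was read in the same wells by CellTiter-Glo luminescence after 30 min at room temperature.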

[15] = qHTS assay to identify small molecule agonists of the TGF-beta/Smad signaling pathway - cell viability counter screen (AID 1346829); also: top concentration of the series differs between compounds; nearly all actives have a fitted effect of over 45% in size
Procedure, shortened: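 HEK 293T SBE-bla line, 5 hr compound exposure at 37 C, multiplexed CellTiter-Glo viability read by luminescence.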

[16] = qHTS assay to identify small molecule agonists of the TGF-beta/Smad signaling pathway (AID 1346859; active = well fitted activation curve with a large enough effect in the signal ratio in the repeat runs, not every such curve was filed as active; the % refers to the signal ratio; also: series mostly up to about 77 µM)
Procedure, shortened: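 Read-out: fluorescence at 460 and 530 nm (405 nm excitation) after a 2 hr room-temperature incubation with beta-lactamase FRET substrate. SBE-bla HEK 293T cells had been treated with test compounds for 5 hr at 37 C.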

[17] = biological target: Thyrotropin-releasing hormone receptor (Homo sapiens) (UniProt P34981); assay: qHTS assay to identify small molecule antagonists of the thyrotropin-releasing hormone receptor (TRHR) signaling pathway (AID 1346877; active = well fitted inhibition curve with a large enough effect in the repeat runs, not every such curve was filed as active; also: series mostly up to about 51 µM)
Sequence of Thyrotropin-releasing hormone receptor (Homo sapiens) (P34981 whole entry, looked up): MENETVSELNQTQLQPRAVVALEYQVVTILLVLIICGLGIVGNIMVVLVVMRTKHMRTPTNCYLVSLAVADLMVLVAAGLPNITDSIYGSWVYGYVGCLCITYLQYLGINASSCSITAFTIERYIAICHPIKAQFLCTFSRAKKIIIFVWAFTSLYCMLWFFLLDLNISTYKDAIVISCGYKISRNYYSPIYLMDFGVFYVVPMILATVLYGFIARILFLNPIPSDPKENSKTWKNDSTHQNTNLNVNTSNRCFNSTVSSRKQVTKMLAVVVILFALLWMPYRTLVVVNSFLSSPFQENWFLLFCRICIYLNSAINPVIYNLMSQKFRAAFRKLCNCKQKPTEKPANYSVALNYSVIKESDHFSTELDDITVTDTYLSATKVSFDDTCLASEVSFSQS
Procedure, shortened: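 Antagonism is measured as suppression of the calcium response to 1 nM TRH in TRHR-HEK293 cells that have been dye-loaded for 2 h at 37 °C after overnight plating. Each compound is tested at 15 concentrations in triplicate.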

[18] = qHTS assay to identify small molecule agonists of the androgen receptor (AR) signaling pathway in the presence of an antagonist - cell viability counter screen (AID 1259379); also: nearly all actives have a fitted effect of over 25% in size; also: potency is read from the fitted curve at half-maximal effect
Procedure, shortened: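 Cytotoxicity is assessed by CellTiter-Fluor in MDA-kb2 cells carrying an MMTV-driven luciferase reporter. Cells receive 3.0uM nilutamide plus compounds at 15 concentrations and incubate 16 hr at 37C without CO2 before fluorescence reading.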

[19] = biological target: Progesterone receptor (Homo sapiens) (UniProt P06401); assay: qHTS assay to identify small molecule antagonists of the progesterone receptor (PR) signaling pathway (AID 1346795; active = well fitted inhibition curve with a large enough effect in the signal ratio in the repeat runs, not every such curve was filed as active; the % refers to the signal ratio)
Procedure, shortened: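 Beta-lactamase reporter, HEK293T PR-UAS-bla line; 2% charcoal-stripped FBS; 6 hr pre-incubation, 37C/5% CO2. Compound + R5020 1 nM final, 16 hr. LiveBLAzer B/G FRET substrate, 2 hr RT; fluorescence intensity read.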

Measured: Potency

Cn1cnc([N+](=O)[O-])c1Sc1ncnc2nc[nH]c12
active: [2] 30.4 µM | [5] 4.83 µM and 8.41 µM
3.83 µM (active) and inactive: [13]
not listed: [18] | [19]
inactive: all other assays above

Cc1cccc(N(C)C(=S)Oc2ccc3ccccc3c2)c1
active: [2] 30.6 µM
not listed: [5] | [11] | [13] | [16] | [17] | [19]
inactive: all other assays above

O=C(/C=C/c1ccccc1)OCc1ccccc1
not listed: [1]
inactive: all other assays above

c1ccc(Nc2ccccc2)cc1
24.3 µM (active) and inactive: [4]
not listed: [7] | [16] | [17] | [18] | [19]
inactive: all other assays above

Nc1ccc(Cl)cc1Cl
not listed: [3] | [4] | [11] | [12] | [16] | [17] | [19]
inactive: all other assays above

COc1ccc(C(=O)CC(=O)c2ccc(C(C)(C)C)cc2)cc1
58.7 µM (active) and inactive: [18]
not listed: [3] | [4] | [7] | [11] | [16]
inactive: all other assays above

c1ccc2sc(SSN3CCOCC3)nc2c1
active: [2] 9.67 µM | [5] 30.6 µM
inactive: [1] | [7] | [8] | [10] | [11] | [13] | [14] | [15] | [17]

CC(C)CC(C)(O)C#CC(C)(O)CC(C)C (stereo not given)
9.49 µM (active) and inactive: [2]
not listed: [7] | [12] | [18] | [19]
inactive: all other assays above

CC(C)(C)NC(=O)[C@H]1CC[C@H]2[C@@H]3CC[C@H]4NC(=O)C=C[C@]4(C)[C@H]3CC[C@]12C
2.7 µM (active) and inactive: [2]
inactive: [1] | [18] | [6] | [7] | [10] | [12] | [13] | [14] | [15] | [17]
